Assay outcomes: PubChem BioAssay, National Center for Advancing Translational Sciences (NCATS)
Sampled rows, rich in hits. Any-hit rate of the full collection: about 6%.
DRD3 agonist: activates the human D3 dopamine receptor; max activation, %; 0.58% of 410,000 active; P35462; D3R DiscoveRx beta-arrestin cells, luminescence, 90 min; in the data active = max activation above about 30%
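Agonist-mode cell screen: cells plated at 1500/well and incubated overnight at 37 °C, then exposed to library compounds for 90 min at 37 °C. Detection reagent was added for 30–60 min at room temperature, and luminescence was read.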
D1 potentiator: human D1 dopamine receptor positive modulation. P21728. HEK293 TREx D1 cells, calcium flux, dopamine EC20 potentiation. potentiation, % at 10 µM. 0.036% of 360,000 active. AID 504651; in the data active = potentiation above about 30%
Target sequence (P21728 whole entry, looked up): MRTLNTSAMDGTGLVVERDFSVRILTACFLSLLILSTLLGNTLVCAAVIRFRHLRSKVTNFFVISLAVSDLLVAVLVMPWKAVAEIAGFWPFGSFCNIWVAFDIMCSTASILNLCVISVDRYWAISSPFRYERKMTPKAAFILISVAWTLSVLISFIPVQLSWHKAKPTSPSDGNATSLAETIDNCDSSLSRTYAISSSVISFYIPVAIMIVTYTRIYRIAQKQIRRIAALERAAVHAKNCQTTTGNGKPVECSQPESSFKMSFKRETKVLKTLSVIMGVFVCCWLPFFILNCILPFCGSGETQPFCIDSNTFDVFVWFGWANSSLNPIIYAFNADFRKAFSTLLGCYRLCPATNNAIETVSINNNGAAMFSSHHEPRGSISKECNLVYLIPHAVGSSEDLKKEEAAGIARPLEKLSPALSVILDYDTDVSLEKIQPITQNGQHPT
D1 ag: agonists of human D1 dopamine receptor; HEK293 T-REx D1 cells, calcium flux, agonist mode; activation, % at 2 µM; 1% of 360,000 active; AID 504660; in the data active = activation above about 30%
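Inducible HEK293 T-REx D1 cells, force-coupled to calcium signalling, were plated at 4000 cells/well with tetracycline and held overnight at 30 C. After no-wash calcium dye loading, compound-evoked calcium rise over 180 s flagged agonists.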
D3 antag: blocks the human D3 dopamine receptor; D3R cells, DiscoveRx beta-arrestin luminescence, antagonist mode; stronger effect = lower value; max response, negative = inhibition, %; 2.5% of 360,000 active; P35462; AID 652054; in the data active = max response below about -50%
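Cells plated overnight at 1500 cells/well, then exposed to library compounds with dopamine controls for 90 minutes at 37 degrees C. DiscoveRx reagent added for 30–60 minutes at room temperature; luminescence read, quantitative HTS format.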
D1 antag: antagonists of human D1 dopamine receptor; P21728; HEK293 TREx D1 cells, calcium flux, dopamine EC80; stronger effect = lower value; activity change, negative = inhibition, % at 10 µM; 3.2% of 360,000 active; in the data active = activity change below about -30%
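Using tetracycline-induced force-coupled D1 Hek293 cells and a calcium dye, signals were followed for 180 s after compound, then for 180 s after EC80 dopamine, to detect inhibitors.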
A number is an active result; 0 = inactive; ? = inconclusive; - = no result given; ! = not active in a repeat.

SMILES	DRD3 agonist	D1 potentiator	D1 ag	D3 antag	D1 antag
CO/N=C(\C(=O)N[C@@H]1C(=O)N2C(C(=O)O)=C(CSC(=O)c3ccco3)CS[C@H]12)c1csc(N)n1	0	-	-	-	-
c1cnc(N2CCN(Cc3ccc4c(c3)OCO4)CC2)nc1	56.2!	0	0	?	0
COc1ccc(NC(=O)c2cn(-c3ccccc3)nc2-c2ccc(C)cc2)cc1	0	0	0	-	0
OCC1(Cc2cccc(C(F)(F)F)c2)CCN(Cc2cc3ccccc3o2)CC1	0	0	0	0	0
CCN(CC)c1ccc2cc(-c3nc(-c4ccc(OC)cc4)cs3)c(=O)oc2c1	33	0	419	0	-58
Cc1ccc2scc(N3CCCC(C)C3)c(=O)c2c1 (configuration not stated)	0	0	0	-	0
CC1CCCCC1NC(=O)COC(=O)c1ccc2c(c1Cl)C(=O)c1ccccc1C2=O (configuration not stated)	0	0	0	0	0
COc1ccccc1N1CCN(CCN2C(=O)C3CCCCN3C2=O)CC1 (configuration not stated)	0	0	0	-79	0
COc1ccc(CN2CCC(C(=O)c3ccc(F)cc3)CC2)cc1	0	0	0	-120	-46
COc1ccc(Cl)cc1S(=O)(=O)NCc1ccc2c(c1)CCN2C(=O)c1cccc(C)c1	0	0	0	-	0
O=C(O)c1ccc(COc2ccccc2/C=C2\NC(=O)N(Cc3ccc(F)cc3)C2=O)cc1	0	0	0	0	-33.3
COc1ccccc1NC(=O)c1ccc2ccccc2c1	-	0	0	-	0
O=C(NCCO)c1ccc(-c2nnc(Nc3ccc(OC(F)(F)Cl)cc3)c3ccccc23)cc1	0	0	0	-	0
Cc1c(C(=O)N2CCCC2)oc2c1-c1nn(CC(=O)NCCCN3CCCCC3)cc1CC2	0	0	0	0	-31
CCOc1cc(C(=S)N2CCOCC2)ccc1OS(=O)(=O)c1ccc(NC(C)=O)cc1	0	0	0	0	-33
CSc1nc(N2CCN(Cc3ccc4c(c3)OCO4)CC2)c2ccccc2n1	0	0	0	-64.3	0
Cc1noc(C(=O)N2CCN(c3ccc(F)cc3)CC2)c1Cl	0	0	0	0	-69
COc1cccc(/C=N/Nc2ncnc3scc(-c4ccccc4)c23)c1O	37.6	0	0	0	0
COc1ccc(C(=O)c2sc3nc(-c4ccc(OC)cc4)ccc3c2N)cc1	0	0	61	0	0
Cc1ccc(CCNC(=O)C2CCN(Cc3nc(-c4ccccc4C)oc3C)CC2)cc1	0	0	0	-	0
COCCNc1oc(/C=C/c2cccc(OC)c2)nc1S(=O)(=O)c1ccccc1	0	-	-	0	-
O=C1NC(=Nc2ccccc2)/C(=C/c2ccco2)S1	0	0	0	0	-37
CNS(=O)(=O)c1cccc(C(=O)OCC(=O)c2cc(C)n(CC3CCCO3)c2C)c1 (configuration not stated)	0	0	0	0	0
Cc1ccc(CN2CC(N3CCN(C)CC3)CS2(=O)=O)cc1 (configuration not stated)	0	-	-	-68	-
COc1ccc(CCNc2nc3c(c(=O)n(C)c(=O)n3C)n2Cc2ccc(F)cc2)cc1OC	0	0	0	-	0
SMILES	DRD3 agonist	D1 potentiator	D1 ag	D3 antag	D1 antag
O=C1CC(c2ccc(Cl)cc2)CC(=O)C1CS(=O)(=O)c1ccccc1 (configuration not stated)	0	0	0	?	0
Cc1cc(C)nc(SCC(=O)c2ccc(O)cc2O)n1	0	0	0	0	-43
COC(=O)c1sccc1NC(=O)CSc1ccccc1NS(=O)(=O)c1ccc(Cl)cc1	0	-	-	-59	-
O=C(CN1CCCCC1)c1c[nH]c2ccccc12	0	0	0	0	0
Cc1ccc(C(=O)N/C(=C\c2cccs2)C(=O)NCCc2c[nH]c3ccccc23)cc1C	0	0	0	0	-39
Cc1ccc(C)c(NC(=O)n2ncc3cc(Cl)ccc32)c1	0	0	0	-	0
CC(C)c1nc2ccc(C(=O)NCc3ccc(F)cc3)cc2o1	0	0	0	-	0
Cc1ccc(S(=O)(=O)N2CCCC(c3nc4c(nnn4Cc4ccc(OC(F)(F)F)cc4)c(=O)[nH]3)C2)cc1 (configuration not stated)	0	0	0	-	0
COc1cccc(OCCN2CCN(c3ncnc4c3cnn4-c3ccccc3)CC2)c1	47.7	0	0	0	0
Cc1cc(C(=O)CN2C(=O)NC(C)(CC(C)C)C2=O)c(C)n1-c1ccc2c(c1)OCO2 (configuration not stated)	0	0	0	0	-46
O=C(Cn1c(SCC(=O)N2CCc3ccccc3C2)nc2ccccc21)NC1CCCC1	0	0	0	0	0
O=S(=O)(Nc1cccc(CCc2ccccn2)c1)c1cc(Cl)ccc1Cl	0	0	0	0	0
Cc1cc(=O)oc2cc(OCCSCCN3CCCCC3)ccc12	0	0	0	-66	-37
Cn1c(SCC(=O)NCCC2=CCCCC2)nnc1C(F)(F)F	0	-	-	-70	-
Cc1ccc(CNC(=O)/C(C#N)=C/c2ccc(C)s2)cc1	0	0	0	0	0
CCOC(=O)C1=C(CN2CCN(c3ccc(Cl)cc3)CC2)NC(=O)NC1c1ccc(F)cc1 (configuration not stated)	0	0	0	-	0
COc1ccc(OC)c(CN2CCN(C(=O)c3cc(S(=O)(=O)N4CCOCC4)ccc3C)CC2)c1	0	-	-	0	-
OC(c1ccc(-c2ccccc2)cc1)c1ncc(-c2ccccc2)[nH]1 (configuration not stated)	0	-	-	0	-
Cc1ccc(-c2noc(C(C)NS(=O)(=O)c3ccc(C)cc3)n2)cc1 (configuration not stated)	0	0	0	-	0
CC(C)Oc1ccc(CNC(=O)C2CCCCN2S(=O)(=O)c2ccc(F)cc2)cc1 (configuration not stated)	0	0	0	-	-40
Cc1ccc(NC(=O)CSc2nnc(-c3ccc([N+](=O)[O-])cc3)o2)c(C)c1	0	0	51	-	0
CCn1c(C)cc(/C=C2/SC(=S)NC2=O)c1C	0	0	0	0	0
Cc1cccc(NC(=S)N2CCN(c3cc(C)ccc3C)CC2)c1	0	0	0	0	-34.8
CSC1=N/C(=C\c2cccnc2)C(=O)N1c1ccccc1	0	0	0	0	-43
CCCNC(=O)NC(=O)CSc1ccc2c(c1)OCCO2	0	0	0	?	-
O=C(N/N=C/c1ccc(OC(=O)c2ccc([N+](=O)[O-])cc2)cc1)c1cccnc1	0	0	0	0	0
